Assay results from PubChem BioAssay AID1531 (NMMLSC, 2009).
About 3,300 (1.1%) of roughly 290,000 compounds were called active. Rule as the data show it: active = binding response below about 67% or above about 130%; inconclusive = no clear call, values can overlap the other calls; inactive = in between. The full list was thinned out, with actives kept by preference.

molecular target: Mitogen-activated protein kinase kinase kinase 2 (Homo sapiens) (UniProt Q9Y2U5); experiment: modulators of MEK5 binding to wildtype MEKK2, primary screen, biochemical, multiplex bead flow cytometry, Alexa488-MEK5 (AID 1531); settings: Alexa488-MEK5 binding to MEKK2 WT, at 10 µM, actives lie on both sides

SMILES | binding response (% of control)
O=C(CN1CCCCCC1)Nc1ccc(S(=O)(=O)N2CCCCC2)cc1 | 100% (inactive)
Cc1[nH]c(=O)c(C(=O)/C=C/c2ccccc2)c2c1CCCC2 | 101% (inactive)
Cn1c(C(=O)NCCCN2CCN(c3cccc(Cl)c3)CC2)cc2c(=O)n(C)c3ccccc3c21 | 173% (active)
CCOC(=O)C[C@H]1c2ccc(C(F)(F)F)cc2S(=O)(=O)N1c1ccccc1 | 98% (inactive)
C[C@H]1CCC(=O)N([C@H](CSc2ccccc2)Cc2ccccc2)CC1 | 161% (active)
CCC(C)OC(=O)C(C)Oc1ccc(-c2ccccc2)cc1 (stereo not drawn) | 2% [inhibitor] (active)
CCOc1nnc(C)c2c(C)n(-c3cccc(Cl)c3)nc12 | 72% [inhibitor] (active)
OC(COc1ccc(F)cc1Cl)CN1CCc2ccccc2C1 (stereo not drawn) | 105% (inactive)
c1ccc2c(c1)C(=NC1CCCCC1)NC2=NC1CCCCC1 | 145% (active)
Cc1c(C)c2ccc(OCC(=O)N3CCN(c4cccc(Cl)c4)CC3)cc2oc1=O | 92% (inactive)
COc1ccc(CCNC(=O)CCNS(=O)(=O)c2cc(Br)cnc2N)cc1OC | 106% (inactive)
CN1CCN(c2ccc(S(=O)(=O)N3CCCCC3)cc2NC(=O)Cc2ccccc2F)CC1 | 106% (inactive)
N#Cc1c(Cl)nc(-c2cccnc2)nc1-c1ccccc1 | 106% (inactive)
CCC(=C/c1sc2ccc3ccccc3c2[n+]1C)/C=C1\Sc2ccc3ccccc3c2N1C | 9% [inhibitor] (active)
Cc1ccc(S(=O)(=O)N2CCN(C(=O)CSc3cc(C)ccc3C)CC2)c(C)c1 | 104% (inactive)
COc1cc(NC(=O)NCC2CCN(Cc3ccc(C)cc3)CC2)cc(OC)c1OC | 113% (inactive)
O=C(N/N=C\c1cc2c(cc1Cl)OCO2)c1ccc(Br)s1 | 103% (inactive)
CS(=O)(=O)Nc1cccc(C2=NN(S(=O)(=O)c3ccccc3)C(c3cccs3)C2)c1 (stereo not drawn) | 94% (inactive)
Cc1ccc(-c2nn(-c3ccccc3)cc2CN(Cc2ccccc2)C(=O)CCC(=O)O)o1 | 97% (inactive)
CC/S(CC1CC1(Cl)Cl)=N\S(=O)(=O)c1ccc(C)cc1 (stereo not drawn) | 96% (inactive)
C#CCOc1ccc(/C=C2/C(=O)ON=C2C)cc1OCC | 107% (inactive)
CCCc1cc(=S)n2c([nH]c3ccccc32)c1C#N | -3% [inhibitor] (active)
Cc1[nH]c2ccccc2c1C(=O)COC(=O)c1c(-c2ccccc2)noc1C | 113% (inactive)
O=C(CCl)NNc1nc(-c2ccccc2)c2cc(Cl)ccc2n1 | 102% (inactive)

SMILES | binding response (% of control)
CC1CCCC(C)N1C(=O)CSc1nnnn1C1CCCC1 (stereo not drawn) | 100% (inactive)
COC(=O)C1(C)CC1(c1ccccc1)c1ccccc1 (stereo not drawn) | 104% (inactive)
COc1cc(OC)c2ccc(=O)oc2c1C(CCN1CCN(c2ccccc2)CC1)c1ccc2c(c1)OCO2 (stereo not drawn) | 110% (inactive)
Cc1ccc(CNC(=O)c2ccc3c(c2)S(=O)(=O)c2ccccc2C3=O)cc1 | 111% (inactive)
Cc1cc([N+](=O)[O-])ccc1NC(=O)c1ccc(NC(=O)C(C)C)cc1 | 101% (inactive)
O=C(Cc1cccs1)Nc1cccc(-c2nc3ccccc3[nH]2)c1 | 95% (inactive)
CC(C)(c1ccccc1)c1ccc(OCCN2CCCC2)cc1 | 119% (inactive)
Cc1cc(C)cc(N(CC(=O)NC2CCCC2)C(=O)CCC(=O)Nc2cc(C)on2)c1 | 96% (inactive)
O=[N+]([O-])c1ccc(N/N=C/c2ccccc2)cc1 | 99% (inactive)
O=C(CNC(=O)OCc1ccccc1)NC1CCCCNC1=O (stereo not drawn) | 100% (inactive)
CCCOc1ccc(Cl)cc1Nc1nc(NCCO)nc(N2CCCC2)n1 | 112% (inactive)
CCOC(=O)c1c(-c2cccc(C)c2)csc1NC(=O)c1c(-c2ccccc2)noc1C | 84% (inactive)
CSc1ccccc1NC(=O)c1ccc2c(c1)CCN2S(C)(=O)=O | 106% (inactive)
Cc1cccc(C)c1NC(=O)COC(=O)c1ccccc1O | 97% (inactive)
CC(=O)N1c2ccc(S(=O)(=O)N3CCC(C(=O)N4CCN(c5ccccc5)CC4)CC3)cc2CC1C (stereo not drawn) | 102% (inactive)
CCOC(=O)C1Nc2ccc(C(F)(F)F)cc2C2C=CCC12 (stereo not drawn) | 98% (inactive)
Cc1ccc(Sc2cc(C(=O)c3ccccc3C(=O)O)ccc2[N+](=O)[O-])cc1 | 95% (inactive)
Cc1cccc(NC(=S)NCCc2ccc(Cl)cc2)c1C | 106% (inactive)
CCC1=NN2C(=N)/C(=C/c3cc(C)n(-c4ccccc4)c3C)C(=O)N=C2S1 | 98% (inactive)
CC1(C)Cc2c(sc(NC(=O)C(=O)N3CCOCC3)c2C#N)CO1 | 95% (inactive)
Cc1nc2nc[nH]n2c(=O)c1C/C=C/c1ccccc1 | 83% (inactive)
COc1ccc(C(=O)Nc2ccnn2C2CCN(Cc3ccncc3)CC2)cc1 | 101% (inactive)
O=C(NCc1ccccc1Cl)c1csc2c1CCCCC2 | 93% (inactive)
O=C(O)CSc1nnc(-c2ccc3c(c2)OCO3)n1-c1ccccc1 | 102% (inactive)

SMILES | binding response (% of control)
O=C(c1ccco1)N1CCN(c2cccc(Cl)c2)CC1 | -2% [inhibitor] (active)
CCOC(=O)C1CCN(C(=O)Cn2nc(C)c3c(C)n(-c4ccccc4)nc3c2=O)CC1 | 101% (inactive)
CN(C)S(=O)(=O)c1ccc2oc(SCC(=O)Nc3ccccc3F)nc2c1 | 99% (inactive)
CCN(CC)CCCNC(=O)c1ccc2c(=O)n(Cc3ccc4c(c3)OCO4)c(=S)[nH]c2c1 | 144% (active)
COc1ccc(CCn2c(NN=C3CCCC3)nc3c2c(=O)[nH]c(=O)n3C)cc1 | 39% [inhibitor] (active)
Cn1c(SCc2nc3ccccc3s2)nnc1-c1ccc2c(c1)OCO2 | 30% [inhibitor] (active)
C=C(C)COc1ccc(-c2ncncc2-c2ccc(OC)cc2)c(O)c1 | 100% (inactive)
Cc1ccc(CN(C)CC(=O)Nc2cccc([N+](=O)[O-])c2)o1 | 83% (inactive)
COC(C[C@@H](O)C[C@@H](O)[C@H](C)OCc1ccccc1)OC | 97% (inactive)
O=C(COc1ccc([N+](=O)[O-])cc1)Nc1ccc(N2CCCC2)cc1 | 103% (inactive)
O=C(COc1ccc2ccc(=O)oc2c1)NCC(O)c1ccccc1 (stereo not drawn) | 104% (inactive)
CC1(OC(=O)C2CCCC2)C(=O)C=C2C=C(c3ccc(C#N)cc3)OC=C2C1=O (stereo not drawn) | 90% (inactive)
O=C(NC1CCCC1)C1CCN(C(=O)Nc2cccc(Cl)c2)CC1 | 110% (inactive)
Cn1c(C(=O)NCCCN2CCCCC2)cc2sccc21 | 138% (active)
Cc1nn(-c2ccccc2)c(C)c1NC(=O)COc1ccc(Cl)cc1Cl | 103% (inactive)
CCC(C(=O)OCCN(CC)CC)c1ccccc1 (stereo not drawn) | 101% (inactive)
CCC(C)N1CC(=O)N2Cc3[nH]c4ccccc4c3C[C@H]2C1=O (stereo partly drawn) | 109% (inactive)
CC(=O)Nc1cccc(OCC(=O)/C=C2\N(C)c3ccccc3C2(C)C)c1 | 63% [inhibitor] (active)
COC(=O)CN1C(=O)[C@H]2[C@@H](/C=C/c3ccccc3)N3C(=O)CN(Cc4ccccc4)C(=O)[C@@]3(Cc3ccccc3)[C@H]2C1=O | 95% (inactive)
COc1ccc(NC(=O)CS(=O)(=O)c2ccccc2)cc1 | 109% (inactive)
CCOC(=O)/C(C#N)=C/c1ccc(OCC(=O)Nc2ccccc2)c(OC)c1 | 37% [inhibitor] (active)
CN(C)CC(O)COc1ccc(C(C)(C)c2ccc(OCC(O)CN(C)C)cc2)cc1 (stereo not drawn) | 225% (active)
COc1ccc(Cn2c(-c3ccc(Cl)cc3)c[n+]3ccccc23)cc1 | 112% (inactive)
C#CCOCCOCCOCCNc1nc(N2CCN(C(=O)C(Cc3ccc(O)cc3)n3cc(C(N)CC(C)C)nn3)CC2)nc(N2CCN(C(=O)C(Cc3ccc(O)cc3)n3cc(C(N)C(C)CC)nn3)CC2)n1 (stereo not drawn) | 147% (active)

SMILES | binding response (% of control)
COc1ccccc1CC(=O)NCCc1c[nH]c2ccccc12 | 101% (inactive)
COc1ccc(C=Nc2cccc3ncccc23)cc1 | 81% (inactive)
Cc1cccc(C)c1NC(=O)N1CC(C)OC(C)C1 (stereo not drawn) | 107% (inactive)
Cc1ccc(C)c(NS(=O)(=O)c2c(C)[nH]c(C)c2C(=O)N2CCCCC2)c1 | 103% (inactive)
Cc1c(CCO)sc[n+]1CC(=O)OC12CC3CC(CC(C3)C1)C2 | 97% (inactive)
COC(=O)c1c(-c2ccsc2)oc2ccc(-c3cc(OC)c(OC)c(OC)c3)cc12 | 96% (inactive)
Cc1c(CCOC(=O)c2cc([N+](=O)[O-])ccc2Cl)sc[n+]1CCCCS(=O)(=O)[O-] | 97% (inactive)
CCN(CC)S(=O)(=O)c1ccc(N2CCOCC2)c(NC(=O)C2CSC3(C)CCC(=O)N23)c1 (stereo not drawn) | 100% (inactive)
COc1ccc(CNC(=O)c2nnn(CC(=O)Nc3cc(C)cc(C)c3)c2N)cc1 | 101% (inactive)
Cc1cc(Br)ccc1NC(=S)NC1CCCC1 | 94% (inactive)
N#CCc1c(C#N)c(N)nc(N2CCCC2)c1C#N | 107% (inactive)
COc1cccc(N(CC(=O)NC2CCCCCC2)S(=O)(=O)c2ccccc2)c1 | 111% (inactive)
Cn1cc(CCC(=O)NC2CC2)c2ccccc21 | 96% (inactive)
Fc1ccccc1/C=N/Nc1cc(N2CCCCC2)ncn1 | 108% (inactive)
COCCCN1C(=O)c2ccc(C(=O)OCC(=O)NCc3ccccc3OC)cc2C1=O | 101% (inactive)
CN(C)CCCNC(=S)N1CCN(c2nc(-c3ccccc3)cs2)CC1 | 149% (active)
CC1=NN(Cc2ccccc2)C(=O)/C1=C/c1ccc(N(C)C)cc1 | 109% (inactive)
Cc1cc2cc(CNC(=O)c3cccs3)ccc2[nH]1 | 55% [inhibitor] (active)
O=C(CNC(=O)c1ccc(Br)o1)Nc1ccccc1 | 99% (inactive)
O=C(O)CSc1c2c(nc3cc(C(=O)Nc4cccc(C(F)(F)F)c4)ccc13)CCCC2 | 105% (inactive)
COc1ccc(OCC(=O)NNC(=O)c2cccc(C)c2)cc1 | 93% (inactive)
